High-throughput results: PubChem, several laboratories
PG9 binder – binds the HIV-1 gp120 antibody PG9. TR-FRET gp120-PG9 antibody binding. inhibition, % at 6.7 µM. hit rate 0.43% among 360,000. AID 624416; in the data active = inhibition above about 8.5%
LEDGF integ inh – blocks HIV-1 LEDGF/p75-dependent DNA integration; inhibition, % at 3.7 µM; hit rate 0.64% among 370,000; TR-FRET IN-LEDGF/p75 DNA integration, Eu/Cy5;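 active = inhibition above the screen-wide mean plus 3 SD, cut at about 13% in these data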;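 also: signal is the Cy5 over europium emission ratio at 671 and 618 nm; 0% = plate median of compound wells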
DNMT1 inh – DNMT1 (human) enzyme inhibition | P26358 | DNMT1 molecular beacon, Hinp1I cleavage, fluorescence | inhibition (reported as % activation of signal), % at 10 µM | hit rate 0.83% among 360,000; in the data active = inhibition above about 50%
UHRF1 MBD2 ctr – human UHRF1 methylated DNA binding inhibitors; UHRF1 binding to methylated oligo, TR-FRET; inhibition, % at 4.4 µM; hit rate 0.75% among 370,000; Q96T88; AID 687016; in the data active = inhibition above about 21%;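 also: UHRF1 SRA domain binding a hemimethylated CpG hairpin DNA probe; 0% = median of test compound wells and 100% = reference inhibitor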
MBD2 inh – inhibitors of human MBD2 binding to methylated oligonucleotide; Q9UBB5; TR-FRET; inhibition, % at 4.4 µM; hit rate 0.31% among 370,000; in the data active = inhibition above about 13%
rCAG RNA binder – molecules binding r(CAG) RNA repeats. r(CAG) RNA repeat, TO-PRO-1 dye displacement fluorescence. inhibition, % at 3 µM. hit rate 1.3% among 370,000. AID 651821;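 active = inhibition above the plate cutoff, the mean of all test compounds on that plate plus 3 SD, cut at about 35% in these data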;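 also: 0% = DMSO alone and 100% = 100 µM mitoxantrone as full dye displacement; higher means more dye released from RNA so lower well fluorescence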
rCAG binder conf – r(CAG) RNA repeat binding, confirmation; hit rate 70% among 4,300; AID 652065; shares compounds with rCAG RNA binder; TO-PRO-1 dye displacement fluorescence; inhibition, % at 3 µM;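 active = inhibition above a per-plate cutoff, the mean inhibition of sample wells plus 3 SD, cut at about 35% in these data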;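 also: loss of TO-PRO-1 fluorescence as compound displaces dye from 1x1 AA loop RNA; 0% = DMSO only wells and 100% = 100 µM mitoxantrone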
dCAG dye counter – counter-screen for rCAG RNA binders: DNA CAG dye complex inhibitors. d(CAG) DNA oligo TO-PRO-1 dye displacement, fluorescence. shares compounds with rCAG RNA binder. hit rate 94% among 4,300. AID 652068. inhibition, % at 3 µM;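 active = inhibition above its plate's cutoff, the mean test-well inhibition plus 3 SD, cut at about 4.8% in these data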;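 also: 0% = DNA dye mix with DMSO and 100% = 100 µM mitoxantrone; hits displace the dye from DNA and so lower well fluorescence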
Numbers without * were called inactive; nt = no result given. Rows were chosen to be rich in hits. Some 3.5% of all compounds tested hit in one or more screens of this group.

SMILES	PG9 binder	LEDGF integ inh	DNMT1 inh	UHRF1 MBD2 ctr	MBD2 inh	rCAG RNA binder	rCAG binder conf	dCAG dye counter
COC(=O)c1ccccc1NC(=O)COC(=O)Cc1ccc(S(=O)(=O)N2CCOCC2)s1	0	-5	-3	-1	2	11	nt	nt
Cc1ccc(C2(c3ccc(C)cc3)CC2C(=O)Nc2ccc([N+](=O)[O-])cc2O)cc1 (configuration not stated)	0	8	-18	-2	0	66*	62*	29*
Cc1ccc(S(=O)(=O)Nc2ccc3cc([N+](=O)[O-])ccc3c2[N+](=O)[O-])cc1	-1	2	1	1	0	83*	82*	47*
CC(C)CCNC(=O)C1CCN(c2cncnc2)CC1	nt	-3	nt	0	-5	2	nt	nt
O=[N+]([O-])c1cccc(S(=O)(=O)Nc2ccccn2)c1	1	0	0	0	-1	-1	nt	nt
Cc1ccc(S(=O)(=O)N2CCN(C(=O)c3cccn3C)CC2)cc1	nt	-5	nt	2	4	3	nt	nt
CN(C)/C=C(/C#N)C(=O)c1cccc(Oc2ccc(C(C)(C)C)cc2)c1	1	-2	-9	0	3	50*	20	6.1*
CC(=O)Nc1c(C(=O)O)[nH]c2ccccc12	-2	-2	2	-5	-6	0	nt	nt
CN(CC(=O)Nc1ccc(Cl)c(C(F)(F)F)c1)C(=O)Cn1cc([N+](=O)[O-])ccc1=O	-1	13	-15	1	-7	17	nt	nt
Cc1sc(NC(=O)C2CC=CCC2C(=O)O)c(C(=O)OC(C)C)c1C (configuration not stated)	3	-4	14	4	0	41*	33	5.8*
O=C(O)c1ccc(N/N=C/c2ccc(-c3ccc(Br)cc3)o2)cc1	-4	12	0	4	2	49*	49*	14*
O=C(OCC(=O)N1CCN(C(=O)c2ccco2)CC1)c1cc(-c2ccc(Cl)c(Cl)c2Cl)nc2ccccc12	1	-4	-13	0	-2	13	nt	nt
COc1cc(/C=N/Nc2ccc(Cl)c(C(=O)O)c2)ccc1OC(=O)c1cccs1	-1	-3	-2	2	0	54*	69*	30*
CC1=C[C@]2(C[N+](Cc3ccccc3)=C(N)N2)n2c(=O)n(-c3ccccc3)c(=O)n2C1	nt	2	nt	-3	-2	7	nt	nt
COC(=O)[C@]12C[C@H](CC(=O)NCCCN3CCCC3=O)C(=O)N(Cc3ccc(Cl)cc3Cl)C1=C[C@H](COCc1ccccc1)O[C@@H]2C	nt	-5	nt	0	0	6	nt	nt
CC(=O)CSc1nnc(-c2ccc(S(=O)(=O)N3CCCC3)cc2)n1C	1	0	1	0	-8	0	nt	nt
Nc1nnnn1/N=C/c1cc(Cl)cc(Cl)c1O	-1	3	-3	-3	0	-11	nt	nt
CCC(Sc1ncccc1C(=O)O)C(=O)N1CCCC1 (configuration not stated)	1	-3	11	0	-1	43*	3	0
O=C(NC1CC1)C1Nc2ccc(OC(F)(F)F)cc2C2C=CCC12 (configuration not stated)	0	-1	-2	-8	-1	43*	2	0
Cc1cccc(CN2CCN(C3CN(Cc4ccc([N+](=O)[O-])cc4)S(=O)(=O)C3)CC2)c1 (configuration not stated)	0	-3	-3	2	1	1	nt	nt
CC(=NNC(=S)N1CCN(c2ccccn2)CC1)c1nccs1	nt	nt	-16	nt	nt	nt	nt	nt
S=c1[nH]nc(-c2cc(-c3ccccc3)n[nH]2)n1/N=C/C=C/c1ccccc1	1	-2	11	-1	-2	25	nt	nt
Cc1cc(-c2n[nH]c(=S)n2-c2ccccc2)nn1C	-1	-1	-1	-2	0	2	nt	nt
CCC1CCCCN1S(=O)(=O)c1ccc(NC(=O)CSc2ncccc2C(=O)O)cc1 (configuration not stated)	-1	5	2	0	-1	39*	34	11*
Cc1cccc(C(=O)Nc2ccc3c(c2)C(=O)NC3=O)c1	0	-2	5	0	2	2	nt	nt
